Assay outcomes deposited in PubChem by Johns Hopkins Ion Channel Center.
TMEM16A act: mouse TMEM16A channel activation, primary screen | Q8BHY3 | HEK293 TMEM16A/YFP-H148Q/I152L, iodide quench fluorescence; active compounds read low | B-score at 10 µM | hit rate 0.3% among 340,000 | AID 623877;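 active = fluorescence-ratio B-score plate-corrected deviation score at least 3 library SD below zero, with starting fluorescence score within 5 deviations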;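 also: channel opened by trigger with iodide after compound preincubation; score built on the fluorescence ratio of max minus min over baseline; more negative score means more quench and so TMEM16A activation or potentiation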
KCNK9 block: blocks the human KCNK9 two-pore domain potassium channel. Q9NPC2. HEK293 KCNK9, FluxOR thallium flux fluorescence; active compounds read low. B-score at 10 µM. hit rate 1.2% among 310,000;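 active = ratio B-score over 3 SD below the library mean, with starting fluorescence within 5 SD of its mean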;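 also: negative B-score means less thallium flux so channel inhibition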
TMEM16A inh: inhibitors of mouse TMEM16A calcium-activated chloride channel; HEK293 TMEM16A/YFP iodide influx fluorescence, ionomycin; AID 588511; hit rate 1.2% among 310,000; Q8BHY3; normalized B-score (activity score, 25-100; higher = stronger inhibition) at 10 µM;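 active = ratio plate-corrected score three or more library SD toward inhibition, starting fluorescence score within five deviations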;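 also: score derived from kinetic fluorescence span divided by baseline fluorescence per well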
KCNK3 block: human KCNK3 channel inhibition, primary screen; CHO-KCNK3 thallium flux, FluxOR fluorescence; active compounds read low; AID 602410; B-score at 10 µM; hit rate 0.84% among 340,000; O14649;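 active = B-score under library mean minus 4 SD, starting fluorescence ratio at most library mean plus 5 SD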;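 also: more negative B-score means stronger inhibition of thallium flux through KCNK3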
Target sequence (O14649 whole entry, looked up): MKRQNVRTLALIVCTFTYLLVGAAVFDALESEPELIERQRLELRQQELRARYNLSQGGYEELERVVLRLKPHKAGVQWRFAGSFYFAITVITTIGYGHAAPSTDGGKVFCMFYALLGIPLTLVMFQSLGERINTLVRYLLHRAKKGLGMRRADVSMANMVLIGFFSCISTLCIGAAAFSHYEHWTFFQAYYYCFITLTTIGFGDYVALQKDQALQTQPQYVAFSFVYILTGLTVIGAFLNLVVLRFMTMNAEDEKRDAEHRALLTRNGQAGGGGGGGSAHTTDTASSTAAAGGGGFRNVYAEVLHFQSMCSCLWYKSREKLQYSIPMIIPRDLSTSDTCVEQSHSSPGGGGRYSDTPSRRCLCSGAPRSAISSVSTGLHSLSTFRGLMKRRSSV
Kir21 inh: blocks the mouse Kir2.1 inward-rectifier potassium channel | HEK293-Kir2.1, FluxOR thallium flux fluorescence; active compounds read low | P35561 | B-score at 10 µM | hit rate 0.85% among 310,000;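 active = fluorescence ratio B-score at or below minus 3 SD of library scores, with starting-brightness B-score within 2 SD, cut at about -4.2 in these data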;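 also: channel flux triggered by added potassium and thallium sulfate stimulus; B-score of peak minus minimum fluorescence over baseline after thallium stimulus; more negative B-score means stronger Kir2.1 block with less thallium influx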
* marks the source's active call; other numbers are inactive results; i = inactive; x = no result shown. Shown are actives, neighbours in structure and some others; about 3.5% of the full set was active somewhere.

SMILES	TMEM16A act	KCNK9 block	TMEM16A inh	KCNK3 block	Kir21 inh
CCn1c(COc2ccc(Cl)cc2)nnc1SCc1ccc(C#N)cc1	i	i	i	i	-4.8*
COc1cccc(CC2(CO)CCCN(Cc3cn(C)c4ccccc34)C2)c1 (configuration not stated)	i	i	i	i	-4.3*
Cc1cc(Nc2ccccc2)nc(-c2ccccc2O)n1	i	i	i	i	-1.3
Nc1ccccc1C#CCCCCO	i	i	i	i	-1.4
Cc1ccc(S(=O)(=O)/C(C#N)=C/c2c(N3CCN(C)CC3)nc3ccccn3c2=O)cc1	i	i	i	i	0.14
COc1ccc(C[C@H]2CN3C(=NC[C@@H]3C(C)C)N2C[C@H](C)NC(=O)c2ccc(C)c(Br)c2)cc1	i	i	i	i	-7.9*
CCN(c1ccccc1)S(=O)(=O)c1ccc(NC(=O)c2nc(S(C)(=O)=O)ncc2Cl)cc1	-7.6*	i	i	i	-2.5
O=C(Nc1ccc(Oc2cccnc2)cc1)C1CCN(Cc2ccccc2)CC1	i	i	i	i	-3.5
Cc1c(O)ccc2c(CN(C)Cc3ccccc3)cc(=O)oc12	i	i	i	i	1.1
O=C(Nc1cccc(NC(=O)c2cccs2)c1)c1ccco1	i	-6.6*	i	i	-0.56
CCC(=O)N1c2ccc(S(=O)(=O)CCC(=O)Nc3ccc(OC)cc3OC)cc2CC1C (configuration not stated)	-42*	i	i	i	0.1
O=c1c(Cc2ccccc2)c(O)ccn1CCc1cnc[nH]1	i	i	i	i	1.7
C/C(=N\NC(=O)c1ccc(O)cc1)c1ccc2c(c1)Nc1ccccc1S2	i	i	25*	i	0.74
COc1ccc(CN(C)C(=O)CCN(c2ccccc2)S(=O)(=O)c2ccc(C)cc2)c(OC)c1	i	i	25*	i	1.9
CCCc1cc(=O)[nH]c(/N=C(\N)Nc2ccccc2)n1	i	i	i	i	0.28
Clc1cccc(CSc2nnc(-c3cccnc3)n2Cc2ccco2)c1	i	i	i	i	-7.2
CC(C)=CCc1cc(-c2oc3cc(O)cc(O)c3c(=O)c2O)ccc1O	i	i	i	i	0.58
CC(NC(=O)COC(=O)/C(=C/c1cccs1)c1cccs1)c1ccccc1 (configuration not stated)	i	-6.8*	i	i	-0.6
COn1c(SCc2ccccc2)nc2ccccc2c1=O	i	i	i	i	0.24
COc1cc(/C=C2\C(=N)N3N=C(S(C)(=O)=O)SC3=NC2=O)ccc1OC(=O)c1cccs1	i	i	i	i	-0.49
CCN1CCN(S(=O)(=O)c2c(C)[nH]c(C)c2C(=O)N2CCCCC2)CC1	i	i	i	i	1.9
CCOc1ccccc1C(=O)Nc1ccccc1O	i	-6.7*	i	i	1.4
CCOC(=O)c1nc(Nc2ccc(Nc3ccccc3)cc2)c2ccccc2n1	i	-7.6*	x	i	1.1
CCN(CC)c1nc2ccccc2nc1-n1nc(C)cc1C	i	i	i	i	-4.3*
CCOC(=O)Cn1c(=N)n(CCOc2ccc(Br)cc2)c2ccccc21	i	i	i	i	-6.4*
SMILES	TMEM16A act	KCNK9 block	TMEM16A inh	KCNK3 block	Kir21 inh
Cc1oc2ccc(O)c(CN(C)C)c2c1C(=O)c1ccccc1	i	i	i	i	-3.2
CC(C)(C)c1ccc(-c2nnc(SCC(=O)c3ccc4c(c3)OCCO4)o2)cc1	i	i	100*	i	1.8
O=C(Nc1cccc(Cl)c1)N1CCN2C(=O)c3ccccc3C12c1ccccc1 (configuration not stated)	i	i	25*	i	0.93
c1ccc(-c2nc(N3CCNCC3)nc3ccccc23)cc1	i	i	i	i	-7.2*
O=C1c2cc(O)c(O)cc2S(=O)(=O)C1c1ccccc1 (configuration not stated)	i	i	i	i	-0.02
CC(C)C(c1nnnn1Cc1ccco1)N1CCN(c2cccc(Cl)c2)CC1 (configuration not stated)	i	-8*	i	i	0.02
Cc1cc(S(=O)(=O)N2CCN=C2c2ccccc2)c(Cl)cc1Cl	i	i	i	i	-7.8
Cc1ccc(C2=NN(S(=O)(=O)c3ccccc3)C(c3ccco3)C2)cc1 (configuration not stated)	i	x	x	i	x
COc1ccc(CN(C)CC2CCCN(CCc3ccccc3C)C2)cc1O (configuration not stated)	i	i	i	i	-8.8*
Cc1ccccc1CN1C[C@@H]2C[C@@H](c3cn[nH]c3-c3ccc(F)cc3)N3CCC[C@@]23C1=O	i	i	i	i	0.5
N#Cc1cc2c(nc1SCc1ccccc1)CCCCC2	i	i	i	i	0.95
Cc1cccc(NC(=S)N(C)C)c1C	i	i	i	i	-1.1
COc1ccccc1NC(=O)c1cccc(NC(=O)c2ccco2)c1	i	x	i	-9.4*	x
O=C(NCC1CC1)c1cc(-c2ccccc2)nn1CC1CC(c2cccc([N+](=O)[O-])c2)=NO1 (configuration not stated)	i	-8.3*	i	i	2.8
COc1cc([N+](=O)[O-])ccc1-c1ccc(/C=C2\C(=O)ON=C2c2ccccc2)o1	-5.7*	x	x	i	x
COc1ccc(Nc2nc(-c3cccs3)nc3ccccc23)cc1S(=O)(=O)N1CCOCC1	i	i	i	-11*	1.1
CCn1c(CNC(=O)COc2ccc(C(C)C)cc2)nnc1SCC(=O)Nc1ccccc1C(C)C	i	i	25*	i	-0.13
CC1CCC/C(=C\c2ccc(O)cc2)C1=O (configuration not stated)	i	i	i	i	-1.5
COC1=C(OC)c2ccccc2C(C(=O)O)N/C1=C(/C)Nc1ccncc1 (configuration not stated)	i	i	i	i	1.5
COc1cc(F)c(S(=O)(=O)N2CCOc3ccccc32)cc1OC	i	i	i	i	-5.3*
COc1ccc(CCNC(=S)Nc2ccc(S(=O)(=O)Nc3ncccn3)cc2)cc1OC	i	i	i	i	-1.2
COc1ccc(OC)c(S(=O)(=O)Nc2cc(OC)c(Cl)cc2OC)c1	i	i	i	i	-5.6*
CCn1c(SCC(=O)NC2CC2)nnc1-c1ccc(C)cc1	i	i	i	i	-0.04
N=c1c2c(-c3ccccc3)c(-c3ccccc3)n(Cc3ccco3)c2ncn1CCO	i	i	i	i	-9.9*
CCCNC(=O)OC[C@H]1O[C@H](CCO/N=C/C[C@@H]2C=C[C@H](OC(C)=O)[C@@H](COC(C)=O)O2)C=C[C@@H]1Oc1ccc(OC)cc1	x	i	25*	x	0.73
CCOc1ccc(C2OC34CCCCC3C(C#N)(C#N)C2(C#N)C(=N)O4)cc1OC (configuration not stated)	-5*	i	i	i	0.67
O=C(CCNS(=O)(=O)c1ccccc1F)N1CCN(C/C=C/c2ccccc2)CC1	i	i	i	i	0.19
